High-throughput results deposited in PubChem BioAssay by The Scripps Research Institute Molecular Screening Center.
PPARg SRC-1 ag: agonists of human PPARgamma SRC-1 coactivator recruitment; P37231; PPARgamma-SRC-1 coactivator recruitment biochemical assay; AID 631; activation, % at 8 µM; actives 0.41% (n = 200,000); in the data active = activation above about 19%;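 note: 0% = DMSO and 100% = reference agonist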
SRC1 TRFRET art: counter-screen for PPARgamma SRC-1 recruitment agonists: TR-FRET artefact; TR-FRET ratio at 8 µM; AID 1051; TR-FRET detection artefact counter-screen, emission ratio; active compounds read high; actives 0.34% (n = 99,000); in the data active = TR-FRET ratio above about 2300
SRC3 TRFRET art: counter-screen for PPARgamma SRC-3 recruitment agonists: TR-FRET artefact; PPARgamma/SRC-3 format; active compounds read high; TR-FRET ratio at 8 µM; actives 0.39% (n = 99,000); AID 1048; in the data active = TR-FRET ratio above about 2000
SRC2 TRFRET art: counter-screen for PPARgamma SRC-2 recruitment agonists: TR-FRET artefact; actives 0.4% (n = 200,000); TR-FRET ratio at 8 µM; active compounds read high; in the data active = TR-FRET ratio above about 2000
PPARg SRC3 recr: PPARgamma-driven SRC-3 recruitment agonism | P37231 | biochemical PPARgamma/SRC-3 coactivator recruitment assay | activation, % at 8 µM | actives 0.26% (n = 200,000); in the data active = activation above about 23%;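 note: 0% = DMSO and 100% = reference agonist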
PPARg SRC-2 ag: PPARgamma-driven SRC-2 recruitment agonism | P37231 | PPARgamma LBD-SRC-2 recruitment, biochemical | activation, % at 8 µM | actives 0.34% (n = 200,000) | AID 1032;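 note: 0% = vehicle and 100% = reference agonist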
PPARg SRC2 ag: human PPARgamma SRC-2 recruitment agonism, confirmation | shares compounds with PPARg SRC3 recr | biochemical SRC-2 recruitment by PPARgamma | activation, % at 8 µM | actives 52% (n = 790);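 note: 0% = vehicle alone and 100% = reference agonist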
PPARg SRC1 ag: confirmation of agonists of SRC-1 recruitment by human PPARgamma; shares compounds with PPARg SRC3 recr; PPARgamma–SRC-1 coactivator recruitment biochemical assay; activation, % at 8 µM; actives 43% (n = 790); AID 1300; in the data active = activation above about 20%;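 note: 0% = vehicle wells and 100% = reference agonist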
PPARg SRC3 ag: confirmation of agonists of SRC-3 recruitment by human PPARgamma. shares compounds with PPARg SRC3 recr. biochemical PPARgamma-SRC-3 coactivator recruitment, agonist mode. activation, % at 8 µM. actives 29% (n = 790). AID 1301; in the data active = activation above about 24%;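 note: 0% = vehicle wells and 100% = reference agonist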
Target sequence (P37231 whole entry, looked up): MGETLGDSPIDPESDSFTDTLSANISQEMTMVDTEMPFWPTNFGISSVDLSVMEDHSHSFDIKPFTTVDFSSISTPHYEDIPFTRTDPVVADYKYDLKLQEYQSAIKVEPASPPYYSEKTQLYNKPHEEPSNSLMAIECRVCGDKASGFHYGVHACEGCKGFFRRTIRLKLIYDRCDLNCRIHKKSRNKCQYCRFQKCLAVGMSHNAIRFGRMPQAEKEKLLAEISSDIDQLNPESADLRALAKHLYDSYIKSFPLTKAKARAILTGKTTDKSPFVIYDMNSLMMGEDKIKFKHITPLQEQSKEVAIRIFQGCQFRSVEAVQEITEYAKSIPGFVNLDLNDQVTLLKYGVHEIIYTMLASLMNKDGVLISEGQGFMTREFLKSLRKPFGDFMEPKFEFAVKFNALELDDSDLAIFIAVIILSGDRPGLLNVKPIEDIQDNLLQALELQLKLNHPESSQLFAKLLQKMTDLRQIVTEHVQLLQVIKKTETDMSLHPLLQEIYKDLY
Target sequence (Q9Y6Q9 whole entry, looked up): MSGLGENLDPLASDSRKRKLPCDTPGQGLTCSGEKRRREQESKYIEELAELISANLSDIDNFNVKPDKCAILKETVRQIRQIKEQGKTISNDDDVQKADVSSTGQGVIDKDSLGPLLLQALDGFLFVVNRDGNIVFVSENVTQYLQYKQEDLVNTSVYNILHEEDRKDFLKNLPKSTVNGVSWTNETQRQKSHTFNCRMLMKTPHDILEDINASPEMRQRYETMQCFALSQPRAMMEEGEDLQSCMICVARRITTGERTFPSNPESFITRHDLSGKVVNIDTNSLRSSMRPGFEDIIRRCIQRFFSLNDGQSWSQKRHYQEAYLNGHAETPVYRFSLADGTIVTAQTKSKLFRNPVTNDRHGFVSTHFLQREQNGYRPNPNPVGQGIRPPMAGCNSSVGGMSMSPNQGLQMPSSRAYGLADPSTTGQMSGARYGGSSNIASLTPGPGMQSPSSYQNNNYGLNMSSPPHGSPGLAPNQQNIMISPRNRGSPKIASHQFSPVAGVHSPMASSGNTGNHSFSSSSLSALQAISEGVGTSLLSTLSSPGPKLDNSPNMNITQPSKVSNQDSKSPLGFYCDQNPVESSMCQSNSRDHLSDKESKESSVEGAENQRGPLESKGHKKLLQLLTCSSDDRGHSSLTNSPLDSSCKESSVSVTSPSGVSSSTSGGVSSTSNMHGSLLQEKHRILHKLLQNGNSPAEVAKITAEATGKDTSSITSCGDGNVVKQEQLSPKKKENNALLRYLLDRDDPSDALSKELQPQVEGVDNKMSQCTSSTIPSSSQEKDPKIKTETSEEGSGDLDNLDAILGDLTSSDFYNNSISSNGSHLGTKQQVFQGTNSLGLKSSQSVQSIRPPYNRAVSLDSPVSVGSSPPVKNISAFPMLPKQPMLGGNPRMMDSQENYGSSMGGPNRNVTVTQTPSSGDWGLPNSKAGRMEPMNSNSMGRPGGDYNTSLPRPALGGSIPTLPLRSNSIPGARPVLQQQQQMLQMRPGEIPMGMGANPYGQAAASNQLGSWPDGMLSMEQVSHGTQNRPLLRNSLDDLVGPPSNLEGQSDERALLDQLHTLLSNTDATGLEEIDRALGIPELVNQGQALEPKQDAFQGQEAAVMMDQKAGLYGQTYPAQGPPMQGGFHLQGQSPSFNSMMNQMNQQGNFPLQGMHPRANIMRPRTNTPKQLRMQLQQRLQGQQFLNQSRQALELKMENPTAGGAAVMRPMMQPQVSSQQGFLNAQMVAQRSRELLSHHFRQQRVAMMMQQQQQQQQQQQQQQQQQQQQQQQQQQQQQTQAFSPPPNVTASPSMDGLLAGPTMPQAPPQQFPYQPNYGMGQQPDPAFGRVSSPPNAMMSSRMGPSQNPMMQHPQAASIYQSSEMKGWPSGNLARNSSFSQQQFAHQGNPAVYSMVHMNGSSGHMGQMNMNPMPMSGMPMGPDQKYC
* hit, by the source's call; · = not tested or not shown. Shown are actives, neighbours in structure and some others; about 0.9% of the full set was active somewhere. Cut-off read from the data, not from the text of the source, unless noted: active = activation above about 22%; inactive = the rest.

SMILES | PPARg SRC-1 ag | SRC1 TRFRET art | SRC3 TRFRET art | SRC2 TRFRET art | PPARg SRC3 recr | PPARg SRC-2 ag | PPARg SRC2 ag | PPARg SRC1 ag | PPARg SRC3 ag
CCn1cc(/C=N\NC(=O)c2csc3ccccc23)c(C)n1 | 0 | · | · | 1413 | 0 | 5 | · | · | ·
CC1Cc2ccccc2N1CC(=O)c1c(N)n(Cc2ccccc2)c(=O)n(C)c1=O (stereo not drawn) | 14 | 2015 | 1873 | 1702 | 2 | 5 | · | · | ·
O=C(COc1ccccc1F)c1ccc(O)cc1O | 5 | · | · | 1607 | 5 | 14 | · | · | ·
COc1ccc(C2=NN(C(=O)CSc3nc4ccccc4s3)C(c3ccc(OC)cc3)C2)cc1 (stereo not drawn) | 7 | 1938 | 1447 | 1438 | -2 | -6 | · | · | ·
O=C(c1ccccc1)N1CCSc2sccc2C1=O | 20 | 2582* | 2052* | 2115* | 12 | 29* | 39* | 32* | 24*
Cn1nnnc1SCC(=O)Nc1cc(S(=O)(=O)N2CCCC2)ccc1Cl | 3 | 1762 | 1595 | 1756 | 1 | 15 | · | · | ·
O=C(CCSc1nnc2ccc3ccccc3n12)Nc1ccc(F)cc1 | 10 | · | · | 1920 | 33* | 17 | 29* | 24* | 19
COc1cc(C2C(C(=O)c3ccc(C)o3)=C(O)C(=O)N2c2cc(C)on2)ccc1O (stereo not drawn) | 8 | · | · | 1751 | 3 | 5 | · | · | ·
CN(C)c1ccc(C=Nc2ccc(N(C)C)cc2)cc1 | 69* | · | · | 2825* | 104* | 95* | 5 | 4 | 5
COc1cc(NC(C)=O)ccc1-c1cc2ccccc2oc1=O | 16 | 1840 | 1621 | 1672 | 1 | 12 | · | · | ·
COc1ccc(NC(=O)COC(=O)[C@@H]2CCCN2C(=O)c2cccs2)cc1 | -3 | · | · | 1588 | 2 | -1 | · | · | ·
CCn1c(=O)cc(SCC(=O)N2CCN(C)CC2)c2ccccc21 | 27* | · | · | 2120* | 40* | 34* | 30* | 20* | 21
Cc1ccc(OCC(=O)NS(=O)(=O)c2ccccc2)cc1 | 11 | 1979 | 1655 | 1545 | 7 | -2 | · | · | ·
CC(=O)N=c1sc2nc3ccccc3nc2n1N(C(C)=O)C(C)=O | 15 | 2476* | 1815 | 1906 | 15 | 26* | 44* | 31* | 29*
Cc1cccc(C(C)C)c1NC(=O)c1ccc(COc2ccc3c(C)cc(=O)oc3c2)cc1 | 14 | 2539* | 2221* | 2255* | 11 | 19 | · | · | ·
Cc1c(C(=O)NC(=S)Nc2ccc(NC(=O)c3cccs3)cc2)cccc1[N+](=O)[O-] | -4 | · | · | 1460 | -3 | -9 | · | · | ·
CCOC(=O)C1CCN(C(=O)COc2ccc(Br)cc2)CC1 | -1 | · | · | 1566 | 4 | 3 | · | · | ·
CCn1c(=O)cc(SCC(=O)N2CCN(Cc3ccc4c(c3)OCO4)CC2)c2ccccc21 | 45* | · | · | 2608* | 42* | 55* | 27* | 17 | 18
O=c1c2cn[nH]c2nc(SCc2cc(=O)n3cc(Br)ccc3n2)n1-c1ccc(Br)cc1 | 33* | 3354* | 2853* | 2457* | 22 | 36* | 28* | 19 | 20
COC(=O)c1ccc2nc(Nc3nc4ccc(F)cc4s3)sc2c1 | 23* | 2480* | 1850 | 1817 | 4 | 16 | -4 | -2 | -3
Cc1cc(-c2sccc2Br)nc(-n2cccc2)n1 | 22* | 2236 | 2170* | 1890 | 10 | 11 | 18 | 14 | 13
Cc1c(Cl)c(-c2n[nH]c(=S)n2-c2ccc(F)cc2)nn1C | 33* | · | · | 2050* | 48* | 31* | 28* | 17 | 19
CC(=O)c1nc(N2C(=O)CC(Cc3cccc(C)c3)C2=O)sc1C (stereo not drawn) | 20* | · | · | 1783 | 20 | 10 | 10 | 8 | 7
COc1cccc(C2C=C(c3ccc(Br)s3)Nc3ncnn32)c1OC (stereo not drawn) | 33* | 3079* | 2570* | 2137* | 17 | 27* | 57* | 48* | 36*
O=C(Cn1cnc2c(cnn2-c2ccccc2)c1=O)OCc1ccccc1 | -2 | · | · | 1624 | 6 | 0 | · | · | ·
SMILES | PPARg SRC-1 ag | SRC1 TRFRET art | SRC3 TRFRET art | SRC2 TRFRET art | PPARg SRC3 recr | PPARg SRC-2 ag | PPARg SRC2 ag | PPARg SRC1 ag | PPARg SRC3 ag
Cc1cc(SCC(=O)c2ccc3c(c2)OCO3)nc2ccccc12 | 20* | · | · | 3038* | 44* | 37* | 70* | 57* | 47*
Cc1cccc(OCC(=O)Nc2nnc(-c3ccco3)s2)c1 | 28* | 2686* | 2164* | 2106* | 20 | 28* | 36* | 28* | 22
CC(=O)Nc1ccc(S(=O)(=O)NCc2ccc3c(c2)cc(C)n3C)cc1 | -1 | · | · | 1733 | 1 | 10 | · | · | ·
CCOC(=O)C1=c2s/c(=C\c3cccnc3)c(=O)n2C(N)=C(C(=O)OC)C1c1cccnc1 (stereo not drawn) | 6 | · | · | 1366 | -11 | -1 | · | · | ·
CCc1cc2ccc(OC)cc2nc1SCC(=O)Nc1cc(C)on1 | 4 | · | · | 1582 | 13 | 0 | · | · | ·
COC(=O)c1ccc2c(=O)n(Cc3ccco3)c(SCC(=O)Nc3ccc(C)c(Cl)c3)nc2c1 | 16 | · | · | 1665 | -11 | 10 | · | · | ·
Cc1ccc(/C=N/Nc2ccc3ccccc3n2)o1 | 22* | 1804 | 1637 | 1767 | 16 | 14 | 7 | 1 | 4
CCn1c(=O)cc(SCC(=O)Nc2cccc(SC)c2)c2ccccc21 | 35* | · | · | 2529* | 47* | 42* | 44* | 28* | 28*
S=c1[nH]nc(-c2cccc(Br)c2)o1 | 94* | · | · | 4187* | 150* | 108* | 68* | 48* | 48*
C=CCn1c(-c2csc(-c3ccc(OC)c(OC)c3)n2)n[nH]c1=S | 11 | 2209 | 1975 | 2116* | 13 | 23* | 20 | 15 | 14
CC(C)c1[nH]nc2c1C(Cc1ccccc1)C(C#N)=C(N)O2 (stereo not drawn) | 19* | · | · | 1603 | -7 | 8 | 7 | 4 | 4
CN(C)c1ccc(C(=O)NC2CCCc3ccccc32)cc1 (stereo not drawn) | 7 | 1973 | 1813 | 1558 | 5 | 1 | · | · | ·
CCn1c(=O)cc(SCC(=O)NCc2cccnc2)c2ccccc21 | 21* | · | · | 1938 | 2 | 18 | 20 | 14 | 11
O=C1CC(Sc2nnc(-c3ccccc3)o2)C(=O)N1c1ccccc1 (stereo not drawn) | 20* | · | · | 1657 | 31* | 39* | 28* | 21* | 16
